Compound activity from PubChem.
This is one part of a sample in which hits are shown more often than they occur.
IDE exosite FP: insulin-degrading enzyme (human) exo-site inhibition; z-score at 20 µM; 17,000 tested, 6.3% active; purified IDE, FL-6b probe fluorescence polarization; active compounds read low; AID 1259349;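 active means z-score of -3 or lower, meaning strong loss of probe binding signal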;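 further: His-tagged human IDE residues 42-1019 made in E. coli with 30 nM FL-6b probe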
Each line names hits and unclear results; the compound was inactive in the other large screens; ! = not active in a repeat.

COCC#Cc1ccc([C@H]2[C@H](CO)N3C(=O)CN(C(=O)C4CCOCC4)C[C@@H]23)cc1	none
COc1ccccc1NC(=O)N1C[C@@H]2N[C@H](C1)C2c1ccc(/C=C/c2ccccc2)cc1 (stereo not given in full)	none
COCC(=O)N1CCCCN2[C@@H](CO)[C@@H](c3ccc(-c4cccc(C)c4)cc3)[C@@H]2C1	IDE exosite FP -6.7
O=C(c1ccc(F)cc1)N1CCCCN2[C@@H](CO)[C@H](c3ccc(C#CC4(O)CCCC4)cc3)[C@@H]2C1	none
CC(C)C#Cc1ccc([C@@H]2[C@H](CO)N3C(=O)CN(C(=O)c4ccccn4)C[C@@H]23)cc1	none
CC(C)CC#Cc1ccc([C@H]2[C@H]3CN(C(=O)c4ccc5c(c4)OCO5)CC(=O)N3[C@H]2CO)cc1	none
CC(=O)NC[C@H]1[C@@H](c2ccc(C3=CCCC3)cc2)[C@@H](CO)N1C(=O)CN(C)C	none
O=C(C1CCCCC1)N1CC(=O)N2[C@H](C1)[C@H](c1ccc(-c3ccccc3F)cc1)[C@@H]2CO	none
O=C(CC1CC1)N1CC(=O)N2[C@H](CO)[C@H](c3ccc(C#Cc4ccccc4)cc3)[C@H]2C1	IDE exosite FP -16
C[C@H](O)C#Cc1ccc([C@@H]2[C@H](CO)N3CCCCN(CC4CCOCC4)C[C@@H]23)cc1	none
N#C[C@@H]1[C@@H](c2ccc(C3=CCCC3)cc2)[C@H](CO)N1c1nc(-c2ccccc2)cs1	none
CCCN1C[C@H](C)[C@H](OC)CN(C)C(=O)c2cc(NC(=O)C3CCC3)ccc2OC[C@@H]1C	none
O=C(CCN1CCCCC1)N[C@H]1CC[C@H](CCn2cc(-c3cccc(F)c3)nn2)O[C@H]1CO	none
COc1ccc(-c2ccc([C@@H]3[C@H]4CN(C(=O)NC(C)C)CC(=O)N4[C@H]3CO)cc2)cc1	none
N#C[C@H]1[C@@H](c2ccc(C#Cc3ccccc3F)cc2)[C@@H](CO)N1C(=O)C1CCC1	none
COc1ccc(-c2ccc([C@@H]3[C@@H](CO)N4C(=O)CN(C(=O)NC(C)C)C[C@H]34)cc2)cc1	none
COc1ccc(-c2ccc([C@H]3[C@@H](CO)N4C(=O)CN(C(=O)C5CCCC5)C[C@@H]34)cc2)cc1	none
CCC(=O)N1CC(=O)N2[C@H](CO)[C@H](c3ccc(-c4cccnc4)cc3)[C@@H]2C1	none
Cc1cccc(-c2ccc([C@@H]3[C@H]4CN(C(=O)c5ccc6c(c5)OCO6)CCCCN4[C@H]3CO)cc2)c1	none
CCC(=O)N1CC(=O)N2[C@@H](CO)[C@@H](c3ccc(-c4ccccc4F)cc3)[C@@H]2C1	IDE exosite FP -5.6
C[C@@H]1CCCCO[C@H](CN(C)Cc2ccncc2)[C@H](C)CN([C@H](C)CO)C(=O)c2cc(NS(=O)(=O)c3ccc(Cl)cc3)ccc2O1	none
O=C(C[C@H]1C[C@H]2c3cc(NC(=O)C4CCOCC4)ccc3O[C@H]2[C@H](CO)O1)NCCN1CCCCC1	none
CCS(=O)(=O)N1CCC2(CC1)CN(C(=O)c1cccc(F)c1)[C@@H](CO)c1c2c2ccc(OC)cc2n1C	none
COc1ccc(-c2ccc([C@H]3[C@@H](CO)N4C(=O)CN(C(=O)NC(C)C)C[C@H]34)cc2)cc1	none
CCS(=O)(=O)N1CCCCN2[C@H](CO)[C@@H](c3ccc(C#Cc4ccccc4OC)cc3)[C@@H]2C1	IDE exosite FP -11.4
O=C(c1ccc2c(c1)OCO2)N1CC(=O)N2[C@H](CO)[C@H](c3ccc(-c4ccccc4)cc3)[C@@H]2C1	none
CCCC#Cc1ccc([C@@H]2[C@H](CO)N3C(=O)CN(C(=O)c4ccccn4)C[C@@H]23)cc1	IDE exosite FP -3.22
Cc1ccccc1-c1ccc([C@@H]2[C@H]3CN(C(=O)c4cccnc4)CC(=O)N3[C@H]2CO)cc1	IDE exosite FP -20
O=C(NC[C@@H]1[C@@H](c2ccccc2)[C@@H](CO)N1C(=O)Cc1ccncc1)C1CCC1	none
O=C(c1ccc(F)cc1)N1CC(=O)N2[C@H](CO)[C@@H](c3ccc(C#CC4CCCCC4)cc3)[C@@H]2C1	none
O=C(c1ccc(F)cc1)N1CC(=O)N2[C@H](C1)[C@@H](c1ccc(-c3ccccc3)cc1)[C@@H]2CO	none
C[C@@H]1CCCCO[C@@H](CN(C)S(=O)(=O)c2cn(C)cn2)[C@H](C)CN([C@H](C)CO)C(=O)c2cc(NC(=O)Nc3cccc4ccccc34)ccc2O1	none
COc1cccc(-c2ccc([C@@H]3[C@@H](CO)N4C(=O)CN(C(=O)C5CCC5)C[C@H]34)cc2)c1	IDE exosite FP -4.3
CN(C)CC(=O)N1CC2(C1)[C@@H](c1ccccc1)[C@@H](CO)N2S(C)(=O)=O	none
COc1cccc(CN2CCCCN3[C@H](CO)[C@@H](c4ccc(C#Cc5cccnc5)cc4)[C@@H]3C2)c1	none
COCC(=O)N1CC2(C1)CN(Cc1cccc(F)c1)[C@H](CO)c1c2c2ccc(OC)cc2n1C	none
Cc1ccccc1S(=O)(=O)N1CC(=O)N2[C@H](C1)[C@H](c1ccc(C#CCC(C)C)cc1)[C@@H]2CO	none
